We go through 222 sequences from article PMC6212790, “How bacterial xenogeneic silencer rok distinguishes foreign from self DNA in its resident genome”.

The full ranking holds about 33,000 sequences; the median of “e-score” is about -0.037, and the highest 2% start at about 0.34. Many of the other results were omitted from the sample, so the highest values are more common in it than they were.

The test concerns the target T1, GST-Rok (full length) (Bacillus subtilis subsp. subtilis str. …, UniProt O34857 1-191).
T1 sequence: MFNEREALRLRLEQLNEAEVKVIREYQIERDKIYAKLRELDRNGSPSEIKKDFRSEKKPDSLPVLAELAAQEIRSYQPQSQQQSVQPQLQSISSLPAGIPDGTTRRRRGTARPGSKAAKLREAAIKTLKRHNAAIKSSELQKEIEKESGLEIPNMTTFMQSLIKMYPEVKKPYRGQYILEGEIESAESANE
The experiment in a line: protein binding microarray; Rok is a gene silencer of Bacillus subtilis; high values mean tight binding. The settings on record: protein: recombinant; tags: GST (pTH5325, pDEST15-Magic modified); dsDNA, one strand shown. In short, it runs like this:
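Every oligonucleotide joins a 25-mer constant primer to a 35-mer variable part drawn from a de Bruijn sequence of order 10, so each non-palindromic 8-mer appears at least 32 times and each palindromic 8-mer 16 times. The preference for every 8-mer is reported as a unitless, rank-based enrichment score (E-score). This score spans 0.5 for the most favored 8-mer to −0.5 for the most disfavored.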
With CAAAATAA, the binding signal is 0.0897 E-score.
For the sequence CTAGTAGC, the binding signal turned out to be 0.251 E-score.
In the case of GTTTAACA it was 0.108 E-score.
Under CCAGCATA stands -0.0442 E-score.
Under CATTGTTC stands 0.00988 E-score; under ATAGTTGA, 0.228 E-score; under GCTTAGAA, -0.0146 E-score.
In the case of ATTGCCGG, the binding signal is -0.0899 E-score.
On to AGTCTGCG, for which the binding signal turned out to be 0.0274 E-score.
AGATGAAC: the binding signal amounted to 0.165 E-score.
Under AAGGATCA stands -0.129 E-score; under CAAGTTGC, -0.00109 E-score; under CATACAAA, 0.288 E-score.
In the case of CTATATAC it was 0.341 E-score; in that of GATAGTTA, 0.391 E-score; in that of AAAATATA, 0.417 E-score.
Consider CACCTAAA, for which the binding signal stood at 0.131 E-score.
Under CAACTTAC stands 0.216 E-score.
Consider TAAATATA, for which the binding signal was found to be 0.394 E-score.
In the case of AGCGCTGG it was -0.124 E-score.
For CATTCTAA, the binding signal was 0.0993 E-score.
Under CCTACCAC stands 0.224 E-score; under GTTAGGTA, 0.191 E-score; under GTAGTTTA, 0.382 E-score.
Under CCTGGTCA stands -0.133 E-score; under ACTACCAC, 0.347 E-score; under GAGACTGA, 0.0243 E-score.
In the case of CGTTCGGA it was -0.107 E-score; in that of AAAGTACA, 0.364 E-score; in that of ATAGTTGG, 0.0271 E-score.
As to TACTACTA, the binding signal is 0.428 E-score.
Under GACACGAC stands -0.0441 E-score; under AACTTCTT, -0.00379 E-score.
Under ATAGAAAA stands 0.324 E-score; under AAGTACTG, 0.114 E-score.
Take CACATCGC: the binding signal worked out at -0.127 E-score.
Take CTAGTTTA: the binding signal turned out to be 0.383 E-score.
Under ATATAGCG stands 0.349 E-score; under GATTTACC, 0.275 E-score; under ACTAGAGA, -0.0107 E-score.
Under AGGCAAGC stands -0.186 E-score.
In the case of ATTTTAAA it was 0.126 E-score; in that of AGATTAAG, 0.135 E-score; in that of ACGTTCAA, -0.0397 E-score.
Turning to ATACAAAA, the binding signal was 0.278 E-score.
In the case of AGGATTAG it was 0.158 E-score; in that of ATACTCTC, -0.0829 E-score.
Under ATAACATA stands 0.365 E-score; under TCCTTAAA, -0.0816 E-score; under CTATGTTA, 0.285 E-score.
Under AAGATGAC stands 0.0776 E-score.
On to CCCGATAC, for which the binding signal amounted to 0.00567 E-score.
Under CATAAAAG stands 0.102 E-score.
Under AATTTCTA stands 0.344 E-score; under AAACTATA, 0.396 E-score; under AGATTTTA, 0.294 E-score.
For CCCGACGA, the binding signal was -0.104 E-score.
Under AAAACTCT stands 0.171 E-score; under AAATGATT, -0.0952 E-score.
Take ATATACTG: the binding signal came to 0.391 E-score.
Under AACTAATC stands 0.158 E-score.
In the case of CGGCCAAC it was -0.111 E-score; in that of AGATATCT, 0.399 E-score; in that of CCTACTAA, -0.00507 E-score.
CTAATAGA: the binding signal is 0.0426 E-score.
In the case of AATTTGGT it was 0.177 E-score.
In the case of GCTACTAC it was 0.198 E-score; in that of CACTGCTA, 0.106 E-score.
Under CTGAACTA stands 0.203 E-score; under CAACTACG, 0.12 E-score.
For the sequence GCATATAC, the binding signal was 0.268 E-score.
Under CATGATCC stands 0.0194 E-score; under AGCCCAAC, -0.175 E-score.
In the case of AAATAGTC it was 0.119 E-score; in that of ACTTACAT, 0.349 E-score.
In the case of GATAATTA it was 0.223 E-score; in that of AAGTCCGC, -0.0838 E-score.
Consider GAAAACTA, for which the binding signal turned out to be 0.346 E-score.
In the case of TCTACTAA it was 0.353 E-score.
Under ATATAAAG stands 0.17 E-score.
Under CTAGTGTC stands 0.0749 E-score; under ACATATAT, 0.378 E-score.
Regarding ATAGCTAT, the binding signal worked out at 0.373 E-score.
In the case of AAACGTCT it was -0.171 E-score; in that of ATTGTTCA, 0.126 E-score.
On to AGATAAGG, for which the binding signal amounted to 0.0533 E-score.
Under CTATATAG stands 0.402 E-score.
ATAGAATC: the binding signal worked out at 0.254 E-score.
On to ACGTTGGA, for which the binding signal worked out at -0.0982 E-score.
Under TATAGATA stands 0.384 E-score; under AATACATT, 0.252 E-score; under ACTTGATG, -0.00809 E-score.
Under GAATTATA stands 0.326 E-score.
In the case of CGCGCTGA it was 0.105 E-score.
With CTCACAGA, the binding signal is -0.131 E-score.
In the case of ACTATTGG it was 0.208 E-score.
Under ATAGTTTA stands 0.346 E-score.
Under TGTAGAAA stands 0.396 E-score.
ATATATAC: the binding signal turned out to be 0.396 E-score.
Under GTCTACAA stands 0.11 E-score; under CGTAGTTC, 0.255 E-score; under AGGGAATC, 0.0103 E-score.
In the case of AGGTGAGC it was -0.0616 E-score; in that of CTCTATAA, 0.0692 E-score.
In the case of ATATAGCA it was 0.213 E-score; in that of AATGAATT, 0.29 E-score; in that of AATACTGT, 0.171 E-score.
Regarding ATATCTAC, the binding signal was 0.393 E-score.
Under GAATGGTA stands 0.317 E-score; under ACATTGTA, 0.222 E-score; under ACTGCCGC, -0.152 E-score.
Under CAGTTTCA stands -0.0996 E-score; under AGTGAATG, 0.0707 E-score.
On to AAGTAACT, for which the binding signal is 0.225 E-score.
In the case of CTAACTAC it was 0.397 E-score; in that of ATATACAC, 0.339 E-score.
Under GTAGTATA stands 0.423 E-score.
Under CATGCGGC stands -0.125 E-score.
On to GTATTATA, for which the binding signal was 0.35 E-score.
In the case of GGTACTAA it was 0.138 E-score; in that of CCCAGGCA, -0.18 E-score.
Under CAACGAGC stands -0.148 E-score.
In the case of GCAAGTAA it was -0.0735 E-score; in that of ATTCGCAC, -0.0552 E-score; in that of CGGTAATA, 0.372 E-score.
For CGTCGTTC, the binding signal was -0.0713 E-score.
For the sequence GCAAACTA, the binding signal worked out at 0.386 E-score.
On to TATCTAGA, for which the binding signal is 0.213 E-score.
Consider AGGTAGGC, for which the binding signal was found to be -0.115 E-score.
In the case of ATAACTTG it was 0.289 E-score; in that of ATTTTACA, 0.311 E-score; in that of AACGTAGT, 0.0637 E-score.
Consider ACCATAGT, for which the binding signal was 0.207 E-score.
Under GCCTACTA stands 0.0988 E-score; under GGCTAGAA, -0.0986 E-score; under GAAACTAA, 0.244 E-score.
In the case of ATGCCGCA, the binding signal is -0.0383 E-score.
In the case of TACCAAAA it was 0.165 E-score; in that of AATACTCT, 0.11 E-score.
In the case of AAGAAGAG it was -0.106 E-score; in that of CCTACTAG, 0.0992 E-score; in that of GTTATTGA, 0.0636 E-score.
In the case of GCTAGATA it was 0.342 E-score; in that of CGGTGTTC, -0.0645 E-score.
Regarding CCAATGGG, the binding signal came out at -0.118 E-score.
In the case of AAACTATC it was 0.412 E-score.
Regarding CGTAGAAG, the binding signal amounted to 0.128 E-score.
In the case of AACTTCGG, the binding signal came out at -0.044 E-score.
Turning to CTTAGGTC, the binding signal was 0.00712 E-score.
As for CACTACTA, the binding signal turned out to be 0.354 E-score.
For the sequence GTCCCGGA, the binding signal stood at -0.141 E-score.
Under CCCAGCGC stands -0.157 E-score.
Regarding GAAGCAAC, the binding signal stood at 0.0226 E-score.
In the case of CTAGTTGA it was 0.226 E-score; in that of GACATACA, 0.0575 E-score.
In the case of CAGAATAG it was 0.106 E-score; in that of TACTAGTA, 0.45 E-score; in that of CGATAGTA, 0.384 E-score.
In the case of AGAGCTGC it was -0.0428 E-score.
On to CTATTAAA, for which the binding signal came to 0.116 E-score.
In the case of CTACTAAA it was 0.357 E-score; in that of GAAGTAAA, 0.237 E-score.
Consider AGATAGTA, for which the binding signal came to 0.347 E-score.
As to ATATTCTC, the binding signal was 0.277 E-score.
Under CACATCTA stands 0.268 E-score; under GGTAAAAC, 0.192 E-score; under CCAGTATA, 0.235 E-score.
In the case of GTAATAGA it was 0.257 E-score; in that of CATATACC, 0.259 E-score; in that of CAAAACTA, 0.383 E-score.
Under GTCTACCA stands 0.0944 E-score; under ATTAGAAA, 0.233 E-score.
As to CAAATCTG, the binding signal worked out at -0.00951 E-score.
In the case of CCGGTCGA it was -0.102 E-score.
Under TCATTCAA stands -0.111 E-score; under AACTAGAG, 0.107 E-score; under ACGACATG, 0.136 E-score.
Under CCTATATC stands 0.00873 E-score.
Turning to AAGGTTGT, the binding signal was -0.00326 E-score.
For the sequence AAATATAA, the binding signal was determined as 0.253 E-score.
Under AATTTGTA stands 0.352 E-score; under GCAATACA, 0.115 E-score.
On to CTTATTGA, for which the binding signal is -0.157 E-score.
On to CTACATTA, for which the binding signal is 0.355 E-score.
In the case of AGCATTAT it was 0.255 E-score; in that of TGTACTAA, 0.0689 E-score; in that of GGTAGCAA, 0.241 E-score.
With TATCGATA, the binding signal stood at 0.376 E-score.
Under CTAATTTC stands 0.162 E-score; under ACCACAAG, -0.065 E-score; under AATTATAC, 0.377 E-score.
For the sequence TCGAAGCA, the binding signal was -0.0477 E-score.
Under ATACCATA stands 0.286 E-score.
In the case of ACTCTACC it was -0.0638 E-score; in that of ACAATTCT, 0.149 E-score; in that of GTATTCAA, 0.0317 E-score.
Under CTGGAAAG stands -0.166 E-score; under CCTGTAGA, 0.0279 E-score.
On to CTAAGGGA, for which the binding signal was -0.154 E-score.
With CAACTGTG, the binding signal was determined as -0.0366 E-score.
In the case of ACGTCAAG it was 0.0301 E-score; in that of CGTCGCAA, -0.166 E-score; in that of CTTAAGTA, 0.281 E-score.
In the case of AATCTAGG it was 0.231 E-score; in that of GACTACTA, 0.34 E-score.
In the case of ATAGTTTC it was 0.398 E-score; in that of CTGGTAGA, 0.335 E-score.
Take GCATTAAC: the binding signal amounted to 0.0561 E-score.
Under CGCTGTGA stands -0.0511 E-score; under ACATAACG, 0.157 E-score; under AAGCTTGT, 0.0413 E-score.
In the case of CGGCGGTC it was -0.184 E-score; in that of AGGTAGAC, 0.191 E-score.
Under CACTACAA stands 0.143 E-score.
GTAATCTA: the binding signal is 0.245 E-score.
Take AACTATCG: the binding signal is 0.316 E-score.
Under AAAAACCG stands -0.0149 E-score; under CTATCTTC, 0.11 E-score; under GGTTAGTA, 0.0365 E-score.
Under ACTGTACT stands 0.209 E-score; under AGCAGTAT, 0.015 E-score.
Regarding CGAACTGC, the binding signal worked out at -0.11 E-score.
